Pf growth 48h – Primary qHTS for delayed death inhibitors of the malarial parasite plastid, 48 hour incubation | P. falciparum luciferase growth in erythrocytes, 48 h | Potency, µM (titrated, usually from 28.7 µM), without a hit: at the highest dose activity change, negative = inhibition, most hits filed as inhibitors | 5.9% of 310,000 active | AID 504832, 2011; further: potency means the concentration at half of the fitted maximal effect; on the % scale 0 is the no-effect control and ±100 the full control effect
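Cell-based growth assay: transgenic P. falciparum expressing firefly luciferase, cultured in red cells within RPMI 1640 containing 0.5% w/v Albumax, 24 mM bicarbonate and gentamycin. A drop in luciferase activity indicates inhibition.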
Sm TGR block – qHTS Assay for the Inhibitors of Schistosoma Mansoni Peroxiredoxins | Schistosoma mansoni thioredoxin glutathione reductase (TGR), Q962Y6 | purified TGR, DTNB reduction, TNB absorbance 405 nm | Potency, µM (titrated, usually from 114 µM), without a hit: at the highest dose activity change, negative = inhibition, hits mostly inhibitors | 3% of 360,000 active | AID 485364, 2010; further: potency means the concentration at half of the fitted maximal effect; on the % scale 0 is the no-effect control and ±100 the full control effect; nearly all actives have a fitted effect of over 60% in size
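TGR 20 nM + NADPH 100 uM (dispensed conc.), cpd preinc 15 min RT; start with NADPH (500 uM addition) then DTNB (15 mM addition). Kinetic TNB absorbance, 405 nm filter. Four-parameter Hill fit across titration.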
Pf growth 96h – Primary qHTS for delayed death inhibitors of the malarial parasite plastid, 96 hour incubation | P. falciparum luciferase reporter growth, 96 h | Potency, µM (top dose mostly 28.7 µM), without a hit: at the highest dose activity change, negative = inhibition, usual class: inhibitors | 6.9% of 320,000 active | AID 504834, 2011; further: potency means the concentration at half of the fitted maximal effect; on the % scale 0 is the no-effect control and ±100 the full control effect
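96 h incubation, 37 C, 5% CO2, of luciferase-reporter P. falciparum-infected RBCs (2% hematocrit, 0.05% parasitemia final) with test compounds; endpoint luminescence.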
HCV inh – qHTS Assay for Inhibitors of Hepatitis C Virus (HCV). Huh7.5.1 HCVcc-Cre infection, luciferase reporter, 44 h. Potency, µM (doses to about 41.8 µM), without a hit: at the highest dose activity change, negative = inhibition, actives largely listed as inhibitors. AID 651820, 2012. 3.4% of 340,000 active; further: potency means the concentration at half of the fitted maximal effect; on the % scale 0 is the no-effect control and ±100 the full control effect
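A cell-based infection assay in which seeded cells (1,000 per well) receive test compound after 4 h, are inoculated with HCVcc-Cre at approximately 0.5 moi, and are incubated 44 h before luminescence detection.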
HCMV antiviral – qHTS Assay for inhibitors of the human cytomegalovirus (HCMV); 4.5% of 410,000 active; activity change, negative = inhibition, % at 57.5 µM; AID 1259415, 2018; HFF cells, HCMV-luciferase reporter, 72 h; stronger effect = lower value; in the data active means activity change below about -60%; inconclusive means no clear call, values can overlap the other calls; inactive means above about -39%; further: on the % scale 0 is the no-effect control and ±100 the full control effect
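Luciferase read-out from HCMV-luciferase-infected HFFs (MOI 1 PFU/cell) 72 h post infection at 37C; compounds added after 16 h cell attachment; activity normalized between buffer-only basal and Salinomycin (10uM) inhibitor controls.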
SARS PLP yeast – qHTS of Yeast-based Assay for SARS-CoV PLP; S. cerevisiae expressing SARS-CoV PLpro, growth rescue; Potency, µM (top dose mostly 32.9 µM), without a hit: at the top dose activity, positive = growth rescue, actives largely listed as activators; 0.19% of 330,000 active; AID 485353, 2010; calls by dose curve; further: potency means the concentration at half of the fitted maximal effect; 0% is about no effect; nearly all actives have a fitted effect of over 55% in size
* = called active by the depositor; ? = inconclusive; / = not tested or not shown; + = active, no number; [ ] = remark or other dose. Shown are actives, neighbours in structure and some others; about 15% of the full set was active somewhere. Unless noted, the call rests on the fitted dose curve; in most records, active means well fitted curve in the direction sought with a large enough effect; inconclusive means small, poorly fitted or top-dose-only effect, or another doubt; inactive means no such curve, though single readings can be large; an effect the other way counts as inactive or inconclusive.

SMILES	Pf growth 48h	Sm TGR block	Pf growth 96h	HCV inh	HCMV antiviral	SARS PLP yeast
Cc1ccc(C=C2C(Cl)=C(Cl)C(Cl)=C2Cl)cc1	?	0.63µM*	1%	-3%	/	0%
Nc1c(-c2ccccc2)c(CSc2nc3ccccc3[nH]2)nn1-c1ccc(Cl)cc1	-33%	-12%	?	11µM*	-39	-8%
CN(C)CCCOC(=O)C1c2ccccc2Oc2ccccc21	-7%	0%	1%	-19%	?	1%
CCCN1C(=O)C(O)(CC(=O)c2ccc(CC)cc2)c2ccccc21 (centres undefined)	/	8%	/	/	-12	/
O=C(Nc1nc(-c2nc3ccccc3s2)cs1)c1ccco1	100%	-4%	84%	14%	103	-7%
Cc1nc(SCc2ccc(C#N)cc2)n[nH]1	6%	4%	13µM*	15%	56	2%
CCOC(=O)c1ccc(NC(=O)OC[C@@H]2CSCCS(=O)(=O)N2)cc1	/	/	/	/	-14	/
C=C(C)Cn1c(N2CCC(Cc3ccccc3)CC2)nc2c1c(=O)[nH]c(=O)n2C	13µM*	2%	?	-12%	-23	-11%
CN(C)c1ccc(/C=N/NC(=O)CN(c2cccc(Cl)c2)S(C)(=O)=O)cc1Br	13µM*	-14%	/	?	-12	5%
c1ccc(CCn2nnnc2CN2CCC(n3nnc4ccccc43)CC2)cc1	?	0%	79%	-17%	-5	-6%
C/C(=N\Nc1ccc([N+](=O)[O-])cc1)c1ccc(N)cc1	?	-36%	0%	-20%	93	-81%
Cc1cc(-n2c(C)cc(C(=O)CCl)c2C)no1	-23%	8.9µM*	?	?	-96*	?
CCCOc1ccc2c(c1)C(=NN=C(N)N)c1cc(OCCC)ccc1-2	0.66µM*	13%	5%	11µM*	39	-2%
CCN1CCN(C(=O)c2ccc(COc3cccc(Cl)c3)o2)CC1	25%	-12%	-10%	?	-69*	-3%
CCOC(=O)c1ccc(N2C(=O)CC(C3CCCO3)C2=O)cc1 (centres undefined)	13%	8%	346%	18%	26	-6%
COc1cc(CNc2ncn[nH]2)ccc1OCc1cccc(C)c1	117%	5%	-2%	-5%	51	0%
CC(C)c1ccc(C(=O)CC2(O)C(=O)N(CCc3ccccc3)c3ccc(Cl)cc32)cc1 (centres undefined)	/	-4%	/	/	-105*	/
Cc1nn(-c2ccccc2)c(C)c1/C=N/Nc1nc2ccccc2[nH]1	0.59µM*	-6%	?	?	?	-32%
CCCCC[C@H](C)N1C[C@H](COCc2ccccc2)Oc2cc(N3CC[C@H](N(C)C)C3)ccc2S1(=O)=O	/	/	/	/	-21	/
Cc1ccc(C(=O)C2=C(O)C(=O)N(c3ncccn3)C2c2cccc(Cl)c2)o1 (centres undefined)	22%	11µM*	?	/	/	1%
COc1cc(C(=O)NCC(=O)NCC(c2ccco2)N2CCCCC2)cc(OC)c1OC (centres undefined)	?	-3%	3.3µM*	0%	0	5%
Cc1cc(=O)oc2c(C)c(OC(C)C(=O)NCC(O)c3ccccc3)ccc12 (centres undefined)	?	-1%	?	?	?	-1%
Cc1sc2nc(CN3CCOCC3)[nH]c(=O)c2c1-c1ccccc1	10%	-5%	8%	5%	-28	-17%
O=C(NCc1ccccc1)C(C1CC1)n1c(=O)c(-c2cc3ccccc3[nH]2)nc2ccccc21 (centres undefined)	/	/	/	/	28	/
Cc1cccc(-c2nc(CS(=O)CC(=O)NC3CCCC3)c(C)o2)c1 (centres undefined)	/	13µM*	?	5%	15	1%
CCN(CC)c1ccc2cc(-c3nc4ccccc4n3C)c(=O)oc2c1	/	-10%	43%	?	-79*	8%
O=C(CN1CCN(S(=O)(=O)c2ccccc2)CC1)Nc1ccc2c(c1)CCC2	3%	-4%	?	0%	-35	3%

Screening data deposited in PubChem BioAssay by National Center for Advancing Translational Sciences (NCATS).
